Source: PubChem BioAssay (NCATS)
Results filed as inconclusive are left out. Activity calls are given as the source filed them. Calls follow the shape of the dose curve; as a rule, active = well fitted curve in the direction sought with a large enough effect; inconclusive = small, poorly fitted or top-dose-only effect, or another doubt; inactive = no such curve, though single readings can be large; an effect the other way counts as inactive or inconclusive.

How the values were obtained:
[1] = biological target: Single-stranded DNA cytosine deaminase (Homo sapiens) (UniProt Q9GZX7); assay: Validation qHTS assay for inhibitors of Activation Induced Cytidine Deaminase (AID): AID signal (AID 1347429)
Single-stranded DNA cytosine deaminase (Homo sapiens), sequence (Q9GZX7 whole entry, looked up): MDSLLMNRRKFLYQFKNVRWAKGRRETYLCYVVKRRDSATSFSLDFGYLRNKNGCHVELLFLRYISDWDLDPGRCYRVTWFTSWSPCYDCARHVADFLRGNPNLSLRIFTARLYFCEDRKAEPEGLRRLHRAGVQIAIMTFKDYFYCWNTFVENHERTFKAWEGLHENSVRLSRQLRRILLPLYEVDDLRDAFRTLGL
How it was run: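 Fluorescence at 540 nm excitation and 590 nm emission reports ssDNA cytosine deamination by AID, with UDG in the same well. Compound-treated reactions ran 4 hr at room temperature with DJC20/DJC23 substrate, followed by 30 min NaOH treatment.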

[2] = Primary qHTS for inhibitors of La Crosse Virus (LACV) - induced cell death in SH-SY5Y cells (AID 1508616);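 also: top concentration of the series differs between compounds; higher means more rescue of cells from virus-induced death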
How it was run: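 Protection against LACV-induced cell death is scored in SH-SY5Y cells exposed to compounds and virus (0.01 MOI) for 6 days. Data normalized to virus-infected DMSO wells and virus-free DMSO wells.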

[3] = biological target: Calcium and integrin-binding protein 1 (Homo sapiens) (UniProt Q99828); assay: Validation qHTS for Identification of Calcium Integrin Binding protein 1 (CIB1) Competitor (AID 1508618)
Calcium and integrin-binding protein 1 (Homo sapiens), sequence (Q99828 whole entry, looked up): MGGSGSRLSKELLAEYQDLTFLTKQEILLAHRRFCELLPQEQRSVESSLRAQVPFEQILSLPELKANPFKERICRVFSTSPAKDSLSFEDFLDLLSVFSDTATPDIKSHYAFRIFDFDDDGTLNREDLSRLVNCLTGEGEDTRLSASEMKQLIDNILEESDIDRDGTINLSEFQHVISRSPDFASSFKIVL
How it was run: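 Fluorescence polarization with 1 uM CIB1-GST and 100 nM FITC-alphaIIb peptide in HEPES pH 7.4, NaCl, 5 mM CaCl2, Tween20. Compounds at up to 114 uM final, preincubated with protein 15 min; read after 15 min more at RT.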

[4] = Primary qHTS for small molecule stabilizers of the endoplasmic reticulum resident proteome: Secreted ER Calcium Modulated Protein (SERCaMP) assay (AID 1508630)
How it was run: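 GLuc-SERCaMP-expressing SH-SY5Y cells, pretreated 16 h with compound, are challenged with thapsigargin to empty ER calcium stores; after 4 h, coelenterazine is added directly to the medium and luminescence is imaged.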

[5] = biological target: Papain (Carica papaya) (UniProt P00784); assay: Primary qHTS assay for inhibitors of the protease papain (AID 1645873);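 also: papain turnover of Z-FR-AMC read as the AMC fluorescence gain over 10 min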; also: potency is read from the fitted curve at half-maximal effect
Papain (Carica papaya), sequence (P00784 whole entry, looked up): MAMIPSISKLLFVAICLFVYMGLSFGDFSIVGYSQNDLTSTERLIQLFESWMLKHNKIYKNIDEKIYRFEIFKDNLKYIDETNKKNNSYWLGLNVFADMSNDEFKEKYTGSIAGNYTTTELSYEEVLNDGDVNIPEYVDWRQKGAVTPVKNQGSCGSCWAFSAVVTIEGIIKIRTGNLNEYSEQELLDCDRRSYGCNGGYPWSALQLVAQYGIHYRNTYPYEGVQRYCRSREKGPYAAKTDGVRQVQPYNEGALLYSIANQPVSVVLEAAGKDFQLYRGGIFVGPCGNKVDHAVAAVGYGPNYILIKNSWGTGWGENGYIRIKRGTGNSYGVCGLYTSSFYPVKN

Measured: Potency

COC(=O)[C@H](NC(=O)c1cc(-c2ccccc2)nc2ccccc12)c1ccccc1
not listed: [5]
inactive: all other assays above

Nc1nc2c(cnn2CCc2ccccc2)c2nc(-c3ccco3)nn12
not listed: [5]
inactive: all other assays above

Cc1cccc(C(=O)NCN2CCN(c3ccccc3C#N)CC2)c1
inactive: all assays above

N[C@H]1CONC1=O
inactive: all assays above

C=C(C)C1CC=C(C(=O)O)CC1 (stereo not drawn)
inactive: all assays above

O=C(O)C1CN(CCCP(=O)(O)O)CCN1 (stereo not drawn)
inactive: all assays above

COc1ccc(C(=O)NCc2cccnc2)cc1C(=O)NCc1cccnc1
inactive: all assays above

N=S(=O)(O)Cc1noc2ccccc12
inactive: all assays above

CNc1cc(NS(=O)(=O)c2ccc(N)cc2)nc(NC)n1
inactive: all assays above

CC[C@@H]1Cc2cc(O)ccc2C2=C1c1ccc(O)cc1C[C@H]2CC
active: [5] 5.01 µM
inactive: all other assays above

CN(C)C(=O)/N=N/C(=O)N(C)C
inactive: all assays above

CCCc1c(-c2ccc(O)cc2)nn(-c2ccc(O)cc2)c1-c1ccc(O)cc1
inactive: all assays above

C[C@H]1CC2C3CCC4=CC(=O)C=C[C@]4(C)[C@@]3(Cl)[C@@H](O)C[C@]2(C)[C@@]1(O)C(=O)CO (stereo partly drawn)
inactive: all assays above

CC(C)(CO)Cc1cc(C(C)(C)C)c(O)c(C(C)(C)C)c1
inactive: all assays above

O=c1[nH]ccc2c(O)cccc12
inactive: all assays above

O=C1C2C=CC=CC2=NC(=S)N1CCN1CCC(=C(c2ccc(F)cc2)c2ccc(F)cc2)CC1 (stereo not drawn)
inactive: all assays above

NC1C=CC=C(C(=O)O)C1 (stereo not drawn)
inactive: all assays above

NOCC(=O)O
inactive: all assays above

O=C(O)C1CCCNC1 (stereo not drawn)
inactive: all assays above

C=CCN1CCc2cc(O)c(O)cc2C(c2ccccc2)C1 (stereo not drawn)
inactive: all assays above

CCCn1c(=O)c2c(ncn2C)n(CCC)c1=O
inactive: all assays above

CCC1(O)CC2CN(CCc3c([nH]c4ccccc34)[C@@](C(=O)OC)(c3cc4c(cc3OC)N(C=O)C3[C@]45CCN4CC=C[C@@](CC)([C@@H](OC(C)=O)[C@]3(O)C(=O)OC)[C@H]45)C2)C1 (stereo partly drawn)
inactive: all assays above

c1ccc2nc(C3=NCCN3)ccc2c1
inactive: all assays above

COc1cc(CC(=O)O)ccc1O
inactive: all assays above

CC1=C(/C=C/C(C)=C/C=C/C(C)=C\C(=O)O)C(C)(C)CCC1
inactive: all assays above

O=C(O)/C=C/c1ccc(O)c(O)c1
inactive: all assays above

N=C(N)SCCc1cnc[nH]1
inactive: all assays above

N[C@@H](CS(=O)O)C(=O)O
inactive: all assays above

CCCCCCC(=O)OC1CC(C)(C)NC(C)(C)C1
inactive: all assays above

Oc1cc(O)c2c(c1)O[C@H](c1ccc(O)c(O)c1)[C@@H](O)C2
inactive: all assays above

O=C(O)c1cc2cc(F)ccc2[nH]1
inactive: all assays above

CC(=O)NNC(=O)N1Cc2ccccc2Oc2ccc(Cl)cc21
inactive: all assays above

CC(C)[C@@H]1CC[C@@H](C)C[C@@H]1P(=O)(c1ccccc1)c1ccccc1
inactive: all assays above

CC(=O)NCCc1c[nH]c2ccc(O)cc12
inactive: all assays above

Cn1c(=O)[nH]c2ncn(C)c2c1=O
inactive: all assays above
